Our source for the growth inhibition values is PubChem BioAssay (NCI).

A short description of test [1]: NCI Yeast Anticancer Drug Screen. Data for the rad50 strain (AID 155).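 Also: 0% = growth of vehicle-only cultures of the same strain.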 To be noted: S. cerevisiae rad50 strain growth inhibition, stronger effect = higher value. In short, it runs like this:
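Yeast carrying a defined DNA repair defect were exposed to test compounds, and growth was compared with vehicle-treated controls to give percent inhibition.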

A short description of test [2]: NCI Yeast Anticancer Drug Screen. Data for the mec2-1 strain (AID 157). The conditions noted are these: S. cerevisiae mec2-1 strain, stronger effect = higher value. An outline of the steps: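 Using mec2-1 yeast: add compound, measure growth, express inhibition versus vehicle-treated cultures.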
A short description of test [3]: NCI Yeast Anticancer Drug Screen. Data for the sgs1 mgt1 strain (AID 161).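 Also: 0% = growth of cultures given vehicle only.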 To be noted: S. cerevisiae sgs1 mgt1 strain, stronger effect = higher value. In short, it runs like this: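 This yeast growth screen uses a strain with defined DNA-repair lesions; compound-treated growth is compared with vehicle-treated growth.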
The nature of test [4]: NCI Yeast Anticancer Drug Screen. Data for the cln2 rad14 strain (AID 165).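 Also: 0% = growth equal to vehicle treated cultures.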 The conditions noted are these: S. cerevisiae cln2 rad14 strain, stronger effect = higher value. In short, it runs like this: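 Yeast strain cln2 rad14, bearing defects in cell cycle control and DNA repair, serves as the test system; values reflect growth inhibition compared with vehicle.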
Test [5] is described as follows: NCI Yeast Anticancer Drug Screen. Data for the bub3 strain (AID 167). To be noted: S. cerevisiae bub3 mutant strain, stronger effect = higher value. In short, it runs like this:
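Compounds were applied to a genetically altered yeast strain carrying a cell-cycle control defect. Growth inhibition was scored against vehicle-treated controls.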

Test [6] is described as follows: NCI Yeast Anticancer Drug Screen. Data for the mlh1 rad18 strain (AID 175). To be noted: S. cerevisiae mlh1 rad18 strain growth inhibition, stronger effect = higher value. An outline of the steps:
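Steps: expose repair-defective yeast to compound; measure growth; express inhibition against vehicle-treated controls.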

Setting [7] is: at 5.0 µM (retest, dose inferred, filed as 0.5).
Setting [8] is: at 50.0 µM (retest, dose inferred, filed as 5.0).

Compounds without any hit were thinned out: in the full panel of roughly 79,000, 15% have a hit. Values without a mark were called inactive. Calls of active or inactive are those of the source. Rule as the data show it: active = growth inhibition above about 70%; inactive = the rest.

For `Cc1ccc(O)c(-c2cscn2)c1`, the growth inhibition in test [1] (setting [7]) is 49%; in test [1] (setting [8]) it was 68%; in test [1] (at 50.0 µM) it was 62.6%; in test [2] (setting [7]), 39%; in test [2] (setting [8]), 60%; in test [2] (at 50.0 µM), 6.95%. Besides, the growth inhibition in test [3] (setting [7]) is 15%; in test [3] (setting [8]), 22%; in test [3] (at 50.0 µM), 55.5%; in test [4] (setting [7]) it was 65%; in test [4] (setting [8]) it was 72% (active); in test [4] (at 50.0 µM) it was 31.5%. For the same compound, the growth inhibition in test [5] (setting [7]) was 46%; in test [5] (setting [8]), 50%; in test [5] (at 50.0 µM), 48.5%; in test [6] (setting [7]) it was 47%; in test [6] (setting [8]), 59%; in test [6] (at 50.0 µM) it was 85.7% (active).
For the compound `COc1ccc(C2Oc3ccc(Cl)cc3C=C2[N+](=O)[O-])cc1OC` (stereo not given), the growth inhibition was 89% (active) in test [1] (setting [7]); 97% (active) in test [1] (setting [8]); 74% (active) in test [1] (at 50.0 µM); 91% (active) in test [2] (setting [7]); 96% (active) in test [2] (setting [8]); 77% (active) in test [2] (at 50.0 µM). The growth inhibition in test [3] (setting [7]) was 86% (active); in test [3] (setting [8]) it was 97% (active); in test [3] (at 50.0 µM) it was 85.5% (active); in test [4] (setting [7]) it was 63%; in test [4] (setting [8]) it was 96% (active); in test [4] (at 50.0 µM) it was 84.3% (active). The growth inhibition in test [5] (setting [7]) is 88% (active); in test [5] (setting [8]), 96% (active); in test [5] (at 50.0 µM), 86.7% (active); in test [6] (setting [7]), 95% (active); in test [6] (setting [8]) it was 97% (active); in test [6] (at 50.0 µM), 86.2% (active).
With `CCC(N)(CO)CO`, the growth inhibition in test [1] (setting [7]) was 7%; in test [1] (setting [8]) it was 67%; in test [1] (at 50.0 µM), 3.65%; in test [2] (setting [7]), 5%; in test [2] (setting [8]) it was 8%; in test [2] (at 50.0 µM), 8.3%. Moreover, the growth inhibition is 2% in test [3] (setting [7]); 11% in test [3] (setting [8]); 9.7% in test [3] (at 50.0 µM); 5% in test [4] (setting [7]); 12% in test [4] (setting [8]); 71.5% (active) in test [4] (at 50.0 µM). Besides, the growth inhibition is 3% in test [5] (setting [7]); 14% in test [5] (setting [8]); 44.1% in test [5] (at 50.0 µM); 2% in test [6] (setting [7]); 8% in test [6] (setting [8]); -30.2% in test [6] (at 50.0 µM).
In the case of `Cc1cnc(Sc2c([N+](=O)[O-])ncn2C)nc1`, the growth inhibition in test [1] (setting [7]) is 3%; in test [1] (setting [8]) it was 8%; in test [1] (at 50.0 µM), 71.8% (active); in test [2] (setting [7]), 6%; in test [2] (setting [8]), 7%; in test [2] (at 50.0 µM), 98.2% (active). Further, the growth inhibition in test [3] (setting [7]) was 3%; in test [3] (setting [8]), 9%; in test [3] (at 50.0 µM), 63.7%; in test [4] (setting [7]), 0%; in test [4] (setting [8]), 7%; in test [4] (at 50.0 µM), 41.5%. Also, the growth inhibition in test [5] (setting [7]) was 1%; in test [5] (setting [8]), 4%; in test [5] (at 50.0 µM), 99.5% (active); in test [6] (setting [7]), -1%; in test [6] (setting [8]), 3%; in test [6] (at 50.0 µM), 80.1% (active).
Consider `COc1cc(/C=C/C2=C(C)C(=O)CC(c3cc(OC)c(OC)c(OC)c3)C2C)cc(OC)c1OC` (stereo not given), for which the growth inhibition was 2% in test [1] (setting [7]); -1% in test [1] (setting [8]); -6.25% in test [1] (at 50.0 µM); -5% in test [2] (setting [7]); 22% in test [2] (setting [8]); -1.7% in test [2] (at 50.0 µM). Besides, the growth inhibition in test [3] (setting [7]) is 0%; in test [3] (setting [8]), 25%; in test [3] (at 50.0 µM), 15.4%; in test [4] (setting [7]), -8%; in test [4] (setting [8]), -27%; in test [4] (at 50.0 µM), 75.8% (active). Moreover, the growth inhibition in test [5] (setting [7]) is -2%; in test [5] (setting [8]), 7%; in test [5] (at 50.0 µM), 2.1%; in test [6] (setting [7]), 0%; in test [6] (setting [8]) it was -102%; in test [6] (at 50.0 µM), 42.6%.
On to `O/N=C(/CN1CCN(c2ccccc2)CC1)c1ccccc1`, for which the growth inhibition is 1% in test [1] (setting [7]); -1% in test [1] (setting [8]); 45.4% in test [1] (at 50.0 µM); 0% in test [2] (setting [7]); -2% in test [2] (setting [8]); -14.4% in test [2] (at 50.0 µM). In addition, the growth inhibition was -4% in test [3] (setting [7]); -3% in test [3] (setting [8]); 10.7% in test [3] (at 50.0 µM); 2% in test [4] (setting [7]); 1% in test [4] (setting [8]); -68.2% in test [4] (at 50.0 µM). Further, the growth inhibition in test [5] (setting [7]) was -2%; in test [5] (setting [8]), -2%; in test [5] (at 50.0 µM) it was 13.4%; in test [6] (setting [7]), 1%; in test [6] (setting [8]), -4%; in test [6] (at 50.0 µM), -3.8%.
For the compound `C(=NCCc1ccccc1)c1ccccc1B1OB(c2ccccc2C=NCCc2ccccc2)OB(c2ccccc2C=NCCc2ccccc2)O1`, the growth inhibition is 94% (active) in test [1] (setting [7]); 99% (active) in test [1] (setting [8]); 99.6% (active) in test [1] (at 50.0 µM); 93% (active) in test [2] (setting [7]); 100% (active) in test [2] (setting [8]); 99.8% (active) in test [2] (at 50.0 µM). Besides, the growth inhibition in test [3] (setting [7]) is 90% (active); in test [3] (setting [8]), 99% (active); in test [3] (at 50.0 µM) it was 99.7% (active); in test [4] (setting [7]), 77% (active); in test [4] (setting [8]), 98% (active); in test [4] (at 50.0 µM), 99.3% (active). Moreover, the growth inhibition in test [5] (setting [7]) is 79% (active); in test [5] (setting [8]), 99% (active); in test [5] (at 50.0 µM) it was 99.7% (active); in test [6] (setting [7]) it was 92% (active); in test [6] (setting [8]) it was 99% (active); in test [6] (at 50.0 µM) it was 99.5% (active).
On to `CN(Cc1cc(Cl)cc(Cl)c1O)Cc1c(O)ccc2ccccc12`, for which the growth inhibition is 31% in test [1] (setting [7]); 100% (active) in test [1] (setting [8]); 98.5% (active) in test [1] (at 50.0 µM); 14% in test [2] (setting [7]); 100% (active) in test [2] (setting [8]); 98.3% (active) in test [2] (at 50.0 µM). Also, the growth inhibition in test [3] (setting [7]) is 10%; in test [3] (setting [8]), 99% (active); in test [3] (at 50.0 µM), 98.7% (active); in test [4] (setting [7]) it was -34%; in test [4] (setting [8]), 99% (active); in test [4] (at 50.0 µM), 98.1% (active). Also, the growth inhibition in test [5] (setting [7]) was -11%; in test [5] (setting [8]), 100% (active); in test [5] (at 50.0 µM) it was 98.6% (active); in test [6] (setting [7]), 12%; in test [6] (setting [8]) it was 99% (active); in test [6] (at 50.0 µM), 98.5% (active).
As to `Cc1cc(C)nc(NS(=O)(=O)c2ccc(NC(=O)c3cccnc3Nc3cccc(Cl)c3)cc2)n1`, the growth inhibition in test [1] (setting [7]) was -2%; in test [1] (setting [8]), 33%; in test [1] (at 50.0 µM), 45.9%; in test [2] (setting [7]), -9%; in test [2] (setting [8]), 34%; in test [2] (at 50.0 µM) it was 13.1%. Also, the growth inhibition is 6% in test [3] (setting [7]); 51% in test [3] (setting [8]); 54.9% in test [3] (at 50.0 µM); -10% in test [4] (setting [7]); 35% in test [4] (setting [8]); 22.1% in test [4] (at 50.0 µM). Besides, the growth inhibition in test [5] (setting [7]) is -6%; in test [5] (setting [8]) it was 41%; in test [5] (at 50.0 µM) it was 25.5%; in test [6] (setting [7]), -1%; in test [6] (setting [8]) it was 53%; in test [6] (at 50.0 µM), 81.5% (active).
For `CCN(CC)CCOc1ccc(C(=C2CCCCC2)c2ccc(OCCN(CC)CC)cc2)cc1`, the growth inhibition in test [1] (setting [7]) was 34%; in test [1] (setting [8]), 34%; in test [1] (at 50.0 µM) it was 84.8% (active); in test [2] (setting [7]) it was 31%; in test [2] (setting [8]), 31%; in test [2] (at 50.0 µM), 41%. Also, the growth inhibition was 31% in test [3] (setting [7]); 31% in test [3] (setting [8]); 89.1% (active) in test [3] (at 50.0 µM); 31% in test [4] (setting [7]); 31% in test [4] (setting [8]); 77% (active) in test [4] (at 50.0 µM). The growth inhibition is 31% in test [5] (setting [7]); 31% in test [5] (setting [8]); 76.8% (active) in test [5] (at 50.0 µM); 28% in test [6] (setting [7]); 28% in test [6] (setting [8]); 78.5% (active) in test [6] (at 50.0 µM).
